# From PubChem BioAssay
# The full list was thinned out, with hits kept by preference.
# HT1080 IDH1KD tx – qHTS for induction of synthetic lethality in tumor cells producing 2HG: qHTS for the HT-1080-IDH1KD cell line | hit rate 2% among 360,000 | HT-1080 IDH1 knockdown viability, ATP luminescence, 48 h | Potency, µM (titrated, usually from 46.1 µM), inactives show at the top dose activity, negative = toxicity, hits mostly cytotoxic | AID 686971, 2013;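 note: potency is the fitted concentration of half-maximal effect; 0% = DMSO wells and -100% = cell-free medium wells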
#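 Assay cells: HT-1080 with IDH1 knockdown, 750 per well, RPMI/5% FBS. Exposure: 48 h at 37 °C following 2 h pre-incubation. Read: CellTiter-Glo luminescence; fitted concentration-response, curve class assigned.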
# ALOX12 inh – Primary qHTS assay for inhibitors of human arachidonate 12S-lipoxygenase (ALOX12): Round 2 | Polyunsaturated fatty acid lipoxygenase ALOX12 (Homo sapiens), P18054 | purified 12hLO, xylenol orange hydroperoxide absorbance | Potency, µM (titrated, usually from 108 µM), inactives show at the highest dose activity change, negative = inhibition, hits mostly inhibitors | hit rate 1.1% among 580,000 | AID 1671190, 2021; note: potency is the fitted concentration of half-maximal effect
# Target sequence (P18054 whole entry, looked up): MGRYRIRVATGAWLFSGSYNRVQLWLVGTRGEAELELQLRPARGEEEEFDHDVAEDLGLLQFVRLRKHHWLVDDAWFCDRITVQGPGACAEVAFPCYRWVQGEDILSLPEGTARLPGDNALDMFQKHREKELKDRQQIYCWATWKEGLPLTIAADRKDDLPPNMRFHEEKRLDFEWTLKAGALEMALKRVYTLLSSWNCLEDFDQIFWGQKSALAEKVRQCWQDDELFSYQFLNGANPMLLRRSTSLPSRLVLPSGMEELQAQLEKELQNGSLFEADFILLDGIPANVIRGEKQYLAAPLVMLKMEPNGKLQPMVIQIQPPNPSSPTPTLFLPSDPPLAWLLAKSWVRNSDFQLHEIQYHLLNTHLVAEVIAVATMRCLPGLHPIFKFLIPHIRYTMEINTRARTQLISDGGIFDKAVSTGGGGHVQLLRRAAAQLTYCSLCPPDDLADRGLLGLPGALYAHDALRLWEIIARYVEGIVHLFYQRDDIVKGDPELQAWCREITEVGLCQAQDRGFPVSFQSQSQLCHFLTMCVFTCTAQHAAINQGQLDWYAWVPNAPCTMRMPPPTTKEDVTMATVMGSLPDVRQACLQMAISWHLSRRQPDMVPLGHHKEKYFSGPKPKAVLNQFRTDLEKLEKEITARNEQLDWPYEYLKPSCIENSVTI
#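 Purified human 12hLO (150 nM final) in 25 mM Hepes, 0.01% Triton X-100, pH 7.0 was preincubated 15 min at room temperature with compound. Then 40 uM arachidonic acid was added, 30 min. Hydroperoxide was read by Fe-XO absorbance ratio 573/405 nm.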
# TDP1 cell noCPT – qHTS for Inhibitors of human tyrosyl-DNA phosphodiesterase 1 (TDP1): qHTS in cells in absence of CPT; DT40 Tdp1-/- hTDP1 cells, no CPT, ATP luminescence, 48 h; Potency, µM (doses to about 46.2 µM), for inactives: at the top dose activity change, negative = growth inhibition, actives largely listed as inhibitors; hit rate 15% among 420,000; AID 686978, 2013; note: potency is the fitted concentration of half-maximal effect; nearly all actives have a fitted effect of over 55% in size
#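 No-CPT arm: Tdp1-/-;hTDP1 DT40 cells (400/well) plus compounds, incubated ≥48 hr at 37 °C. Readout CellTiter-Glo luminescence.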
# HT1080NT lethal – qHTS for induction of synthetic lethality in tumor cells producing 2HG: qHTS for the HT-1080-NT fibrosarcoma cell line; AID 686970, 2013; Potency, µM (titrated, usually from 46.1 µM), inactives show at the top dose activity, negative = less viability, hits mostly cytotoxic; HT-1080-NT fibrosarcoma viability, CellTiter-Glo ATP luminescence, 48 h; hit rate 1.6% among 360,000;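 note: NT is the 2HG producing partner of a matched IDH1 knockdown line; potency is the fitted concentration of half-maximal effect; 0% = DMSO-treated cells and -100% = media-only wells without cells; nearly all actives have a fitted effect of over 55% in size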
#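 Toxicity toward the 2HG-producing NT line was scored as %Activity, normalised to DMSO and no-cell wells, from CellTiter-Glo luminescence after 48 hours' treatment.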
# DT40 TDP1 CPT – qHTS for Inhibitors of human tyrosyl-DNA phosphodiesterase 1 (TDP1): qHTS in cells in presence of CPT | hit rate 12% among 420,000 | Potency, µM (series often up to 46.2 µM), without a hit: at the highest dose activity change, negative = growth inhibition, usual class: inhibitors | chicken DT40 Tdp1-/-;hTDP1 cells + 20 nM CPT, ATP luminescence, 48 h | AID 686979, 2013; note: potency is the fitted concentration of half-maximal effect; nearly all actives have a fitted effect of over 55% in size
#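 Chicken DT40 Tdp1-/- cells complemented with human TDP1, 400 cells/well, exposed to compounds plus 20 nM camptothecin for at least 48 h at 37 C; viability read as ATP content by CellTiter-Glo luminescence.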
# IL1B secr inh – qHTS for Inhibitors of Inflammasome Signaling: IL-1-beta AlphaLISA Primary Screen | activity change, % at 57.5 µM | AID 743279, 2014 | hit rate 4.7% among 360,000 | THP-1 LPS/ATP IL-1B secretion, AlphaLISA, 16 h; active compounds read low; in the data active = activity change below about -50%; inconclusive = mostly about -30% to -49%
#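 Secreted IL-1B measured by AlphaLISA bead assay after 16 h compound exposure of THP-1 cells; compounds (final up to 57.5 uM) added 1 h before LPS (250 ng/mL) and ATP (1.25 mM) stimulation; lower signal means less secretion.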
# An asterisk follows results filed as active; ? = inconclusive; . = no result shown; [ ] = dose if it differs, or a comment. Unless noted, calls come from the whole dose curve; as a rule, active = well fitted curve in the direction sought with a large enough effect; inconclusive = small, poorly fitted or top-dose-only effect, or another doubt; inactive = no such curve, though single readings can be large; an effect the other way counts as inactive or inconclusive. Unless noted, % is set by controls: 0 for no effect and ±100 for the full control effect.
SMILES,HT1080 IDH1KD tx,ALOX12 inh,TDP1 cell noCPT,HT1080NT lethal,DT40 TDP1 CPT,IL1B secr inh
COc1ccc(S(=O)(=O)N2CCOCC2)cc1C(=O)N(C)Cc1ccco1,5.5%,-1.8%,-30.0%,4.9%,0.4%,-9.5
O=C(NC1CCCCC1)C(c1ccccc1F)N(Cc1ccco1)C(=O)Cn1nnc2ccccc21 (configuration not stated),-0.9%,-20.2%,18.4µM*,-8.0%,?,-7.0
COC(=O)[C@@]1(Cc2ccc(F)cc2)[C@H]2C(CC(=O)C(=O)N3CCCC3)C(=O)C[C@H]2CN1C(=O)c1ccccc1 (some centres not stated),?,-26.5%,?,?,?,-70.4*
Cc1ccc(C)c(S(=O)(=O)Nc2ccc3scnc3c2)c1,11.6µM*,?,18.4µM*,?,23.1µM*,-18.9
COc1ccc(N2CCN(C(=O)CC34CC5CC(CC(C5)C3)C4)CC2)c([N+](=O)[O-])c1,9.3%,-0.1%,16.4µM*,10.2%,20.6µM*,12.1
Cc1ccccc1-c1noc(-c2ccccc2C(=O)NCc2ccco2)n1,-6.9%,?,18.4µM*,-0.5%,?,?
COc1ccc(C(=O)N[C@H]2C[C@H]3C(=O)Nc4cc(Cl)ccc4C(=O)N3C2)cc1,.,-8.0%[176 µM],.,.,.,.
Clc1ccc(-c2cn(-c3ccccc3)c3[n+]2CCS3)cc1,-11.4%,-1.9%,6.51µM*,-11.9%,?,-51.4*
Cc1nc(N2CCCCC2)n(CC(=O)Nc2ccc(Cl)cc2)c(=O)c1C,.,-8.6%,.,.,.,.
Cc1ccc2oc(=O)c3cc(C(=O)NCCCN4CC(C)CC(C)C4)sc3c2c1 (configuration not stated),16.4%,19.1%,?,2.5%,?,-82.9*
CC1(C)OC(=O)C2=C(CC(CCc3ccccc3)OC2c2ccc(Cl)c(Cl)c2)O1 (configuration not stated),.,7.2%,.,.,.,.
COc1ccc(N2CCN(C(=O)Cc3coc4cc(C)ccc34)CC2)cc1,1.0%,-16.8%,-9.2%,-1.3%,-0.3%,19.2
Cn1cc(C(=O)N2CCN(S(=O)(=O)c3ccc(F)cc3F)CC2)c2ccccc21,.,-5.2%,.,.,.,.
CCc1cc2c(=O)c(-c3ccc4c(c3)OCCO4)coc2cc1OS(C)(=O)=O,?,-7.4%,?,-28.4%,-14.1%,-86.6*
CC1(C)CC(=O)C2=C(C1)OC(N)=C(C#N)C2c1cn(-c2ccccc2)nc1-c1ccc(F)cc1 (configuration not stated),?,?,?,?,14.6µM*,?
Cn1cc(C(O)c2nc(Nc3ccc(OC(F)(F)F)cc3)n[nH]2)cn1 (configuration not stated),.,42.0%[176 µM],.,.,.,.
COc1ccc(CN(C)CC2CCCN(CCc3ccc(F)cc3)C2)cc1OC (configuration not stated),-20.9%,?,23.1µM*,?,16.4µM*,?
CCCCN1CC(=O)N2[C@H]3c4ccccc4OC[C@@H]3[C@H](C(=O)OCC)[C@]2(C)C1=O,9.5%,-16.4%,12.3%,6.5%,6.3%,31.5
O=C(NCc1ccccc1)c1ccccc1OC1CN(Cc2ccsc2)C1,.,-11.1%,.,.,.,.
O=C(NCCc1ccc(Cl)cc1)c1ccc(Cn2c(=O)[nH]c3ccccc3c2=O)cc1,.,-21.3%,3.66µM*,.,6.51µM*,.
O=c1c2ccccc2nc(N/N=C/c2c(O)ccc3ccccc23)n1O,?,?,5.17µM*,?,3.66µM*,136.4
Cc1cccc(C)c1OCC(O)CNS(=O)(=O)c1ccccc1C(=O)N1CCCCC1 (configuration not stated),-2.1%,-20.6%,20.6µM*,-5.2%,18.4µM*,12.4
Nc1nccnc1C(=O)NCC1Cc2ccccc2O1 (configuration not stated),.,8.6%,.,.,.,.
CCCCc1cc(=O)oc2c(C)c(OC(C)C(=O)NCc3ccncc3)ccc12 (configuration not stated),.,-12.1%,.,.,.,.
COc1cccc(CC2(CO)CCCN(Cc3cc4ccccc4[nH]3)C2)c1 (configuration not stated),23.1µM*,?,?,?,?,-53.5*
SMILES,HT1080 IDH1KD tx,ALOX12 inh,TDP1 cell noCPT,HT1080NT lethal,DT40 TDP1 CPT,IL1B secr inh
COc1cccc(CN2C[C@]34C=C[C@@H](C[C@@H]3S2(=O)=O)O4)c1,3.8%,-2.3%,10.2%,2.0%,-18.1%,1.1
C[C@H]1[C@H](O)O[C@@H]2O[C@@]3(C)CC[C@@H]4[C@H](C)CC[C@@H]1[C@@]24OO3,.,-16.4%[57.4 µM],.,.,.,.
c1ccc(CNc2ncnc3scc(-c4cccs4)c23)nc1,-0.6%,-10.9%,9.2µM*,-0.9%,10.3µM*,?
O=C(NCc1cccc(Oc2ccccc2)c1)C(=O)c1c[nH]c2ccccc12,.,7.2%,.,.,.,.
Cn1c(=O)[nH]c(=O)c2c1nc1n(-c3ccc(F)cc3)c(-c3ccccc3)cn21,.,14.6%,.,.,.,.
O=C(Nc1nc2c(s1)CCCC2)c1cc(-c2ccccc2)nc2ccccc12,-0.5%,-13.0%,?,8.9%,?,-6.8
CN(C)c1cccc(C(=O)Nc2ccc(-c3nc4ccccc4o3)cc2)c1,.,17.9%,.,.,.,.
COc1ccc(C(CNC(=O)COc2ccccc2C)N2CCOCC2)cc1 (configuration not stated),11.6%,1.0%,16.4µM*,1.0%,20.6µM*,0.1
Cn1c(CSCc2ccc(F)cc2)nnc1SCC(=O)Nc1nccs1,-1.8%,0.0%,13µM*,-27.2%,10.3µM*,14.4
CC(Sc1nnc(N2CCCCC2)n1-c1ccccc1)c1nc2ccccc2c(=O)[nH]1 (configuration not stated),.,-4.7%,.,.,.,.
CC(=O)Nc1ccc(S(=O)(=O)N2CCC(NC(=O)C3CC3)CC2)cc1,.,13.0%,.,.,.,.
COc1ccc(-c2ccc3c(N)c(C(=O)NCc4ccc(Cl)cc4)sc3n2)cc1,.,?,14.6µM*,.,?,.
